Assay outcomes: PubChem, National Center for Advancing Translational Sciences (NCATS)
In the library only some 2.7% were active in any assay of this set; here they are far more common.
HEK293 tox: qHTS of GLP-1 Receptor Inverse Agonists: Cytotox Screen; Potency, µM (doses to about 38.3 µM), for inactives: at the highest dose activity change, negative = inhibition, most hits filed as inhibitors; 0.13% of 410,000 active; HEK293 cAMP-luciferase reporter cells, luminescence, 24 h; AID 624418, 2012;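 further: loss of luciferase light is scored as toxicity; on the % scale 0 is the no-effect control and ±100 the full control effect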
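A 23 nL compound transfer followed 12 hours of cell culture at 37 deg C; exposure then lasted 24 hr. Luciferase assay detection reagent was dispensed and plates read for luminescence after a 12 min room-temperature wait.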
IDH1 R132H inh: qHTS for Inhibitors of mutant isocitrate dehydrogenase 1 (IDH1): qHTS; Isocitrate dehydrogenase [NADP] cytoplasmic (Homo sapiens), O75874; IDH1-R132H enzyme, NADPH consumption, diaphorase/resazurin fluorescence; Potency, µM (highest dose often 76.6 µM), without a hit: top-dose activity change, negative = inhibition, actives largely listed as inhibitors; 0.093% of 390,000 active; AID 602179, 2012; further: on the % scale 0 is the no-effect control and ±100 the full control effect; nearly all actives have a fitted effect of over 65% in size
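IDH1-R132H (0.5 ug/mL dispensed) in pH 7.5 Tris buffer was preincubated 30 min with compound, then given a substrate mix of 0.016 mM NADPH and 2 mM alpha-KG for 80 min at room temperature; remaining NADPH was read by diaphorase/resazurin fluorescence.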
rTrxR1 inhibitor: qHTS Assay for Inhibitors of Mammalian Selenoprotein Thioredoxin Reductase 1 (TrxR1): qHTS; Thioredoxin reductase 1, cytoplasmic (Rattus norvegicus), O89049; recombinant rTrxR1, NADPH fluorescence consumption, selenite substrate; Potency, µM (titrated, usually from 114 µM), without a hit: at the top dose activity change, negative = inhibition, most hits filed as inhibitors; 1% of 390,000 active; AID 588453, 2011; further: on the % scale 0 is the no-effect control and ±100 the full control effect; nearly all actives have a fitted effect of over 65% in size
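Rat TrxR1 (90 nM in the dispensed reagent) was pre-reduced with 400 uM NADPH for 5 min at room temperature, then incubated with compound for 15 min. After 400 uM selenite was added, NADPH fluorescence (Ex 340/Em 450 nm) was followed for 8 min.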
GLP1R inv ag: qHTS of GLP-1 Receptor Inverse Agonists (Inhibition Mode). Glucagon-like peptide 1 receptor (Homo sapiens), P43220. HEK293 GLP-1R CRE-luciferase, luminescence, 24 h; GLP-1R form is constitutively active. Potency, µM (top dose mostly 38.3 µM), without a hit: at the highest dose activity change, negative = inhibition, most hits filed as inhibitors. AID 624417, 2012. 1.6% of 410,000 active; further: on the % scale 0 is the no-effect control and ±100 the full control effect; nearly all actives have a fitted effect of over 55% in size
Target sequence (P43220 whole entry, looked up): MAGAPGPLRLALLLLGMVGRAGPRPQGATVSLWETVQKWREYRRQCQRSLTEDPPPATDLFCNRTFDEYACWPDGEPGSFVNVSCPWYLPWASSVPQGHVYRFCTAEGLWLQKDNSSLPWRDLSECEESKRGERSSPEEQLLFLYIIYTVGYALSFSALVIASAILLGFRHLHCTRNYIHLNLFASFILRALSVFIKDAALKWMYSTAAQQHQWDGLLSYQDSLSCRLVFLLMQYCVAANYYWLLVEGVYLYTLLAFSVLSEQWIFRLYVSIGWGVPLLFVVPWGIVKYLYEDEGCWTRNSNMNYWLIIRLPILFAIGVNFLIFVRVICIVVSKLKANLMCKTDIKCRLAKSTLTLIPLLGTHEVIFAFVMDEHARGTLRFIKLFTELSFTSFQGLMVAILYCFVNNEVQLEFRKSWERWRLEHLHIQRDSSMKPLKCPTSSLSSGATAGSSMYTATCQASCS
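Luminescence readout: a drop in cAMP-driven luciferase signal flags inverse agonism at a constitutively active GLP-1R stably expressed in HEK293. Compound exposure lasted 24 hr at 37 deg C, 5% CO2.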
GLP-1R agonist: qHTS of GLP-1 Receptor Agonists; Glucagon-like peptide 1 receptor (Homo sapiens), P43220; HEK293 GLP-1R CRE-luciferase, luminescence, 4-6 h; cells express a hypersensitive GLP-1R form; Potency, µM (series often up to 45.6 µM), inactives show top-dose activation, usual class: activators; 0.007% of 380,000 active; further: % of control where 0% means no effect
TrxR1 substrate: qHTS Assay for Substrates of Mammalian Selenoprotein Thioredoxin Reductase 1 (TrxR1): qHTS; Thioredoxin reductase 1, cytoplasmic (Rattus norvegicus), O89049; purified TrxR1 substrate turnover, NADPH consumption readout; Potency, µM (top dose mostly 114 µM), inactives show at the top dose activity change, negative = substrate turnover; 0.01% of 390,000 active; further: on the % scale 0 is the no-effect control and ±100 the full control effect; nearly all actives have a fitted effect of over 50% in size
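Rat TrxR1, dispensed at 90 nM, was prereduced with 400 uM NADPH (final) for 5 min at ~22 deg C, then incubated with compound 15 min before 400 uM selenite. A first-read NADPH fluorescence drop versus no-compound background flagged substrates.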
Active calls of the source: *; ? = inconclusive; . = no result given; [ ] = another dose, or the depositor's remark. The call rests on the fitted dose curve; in most records, active means well fitted curve in the direction sought with a large enough effect; inconclusive means small, poorly fitted or top-dose-only effect, or another doubt; inactive means no such curve, though single readings can be large; an effect the other way counts as inactive or inconclusive. Potency means the concentration at half of the fitted maximal effect.

SMILES	HEK293 tox	IDH1 R132H inh	rTrxR1 inhibitor	GLP1R inv ag	GLP-1R agonist	TrxR1 substrate
COc1ccc(/C=C(/C(=O)c2cccs2)N2C=CC=CC2=C(C#N)C#N)cc1	4.8%	-0.7%	0.112µM*	?	5.2%	2.3%
CCn1cc2nc(SCc3ccccc3Cl)n(Cc3ccc(OC)cc3)c(=O)c2n1	-6.0%	-5.2%	13.9%[57.1 µM]	-3.9%	.	-1.5%[57.1 µM]
CC(Nc1nc(-c2ccc(F)cc2)cs1)c1nc2cc(C(F)(F)F)ccc2n1CCCO (stereo unspecified)	-8.5%	-1.9%	7.5%	7.94µM*	-1.0%	-4.8%
Cc1ccc(S(=O)(=O)N2CCN(c3nc(-c4cccs4)nc4cccnc34)CC2)cc1	.	.	?	.	.	1.5%
CC(C(=O)O)c1ccc(N2Cc3ccccc3C2=O)cc1 (stereo unspecified)	2.3%	-4.2%	13.8%	6.31µM*	-10.6%	2.8%
CC1(c2nnc(Cc3ccccc3)o2)CC(c2ccc(C#N)cc2)=NO1 (stereo unspecified)	7.9%	0.3%	15.8µM*	5.3%	3.9%	6.0%
O=C(NCCCc1ccccc1)c1cccc(Br)c1	1.8%	6.2%	24.3%	?	3.2%	-0.7%
Cc1nonc1CC(=O)N1CCc2c([nH]c3ccccc23)C1c1ccccc1F (stereo unspecified)	-9.4%	9.1%	4.6%[57.1 µM]	?	8.7%	2.1%[57.1 µM]
CCOc1nc(NC2CCCCC2)nc(NC(C)(C)C)n1	3.8%	-1.7%	3.5%	5.62µM*	1.5%	-5.4%
CCCCNC(=O)c1ccc2nc(-c3ccco3)c(-c3ccco3)nc2c1	-8.5%	-3.8%	2.82µM*	12.1%	-3.9%	-3.0%
Cc1oc(-c2ccc(Cl)cc2)nc1CS(=O)CC(=O)NC1CCCC1 (stereo unspecified)	-8.4%	13.4%	44.7µM*	?	-0.7%	-5.2%
O=C(O)CCc1ccc(-c2ccc(Br)cc2)o1	-16.0%	4.1%	22.4µM*	2.2%	11.1%	4.2%
COc1ccccc1N(CC(=O)Nc1ccc2c(c1)OCO2)S(=O)(=O)c1ccc(C)cc1	2.6%	-1.4%	27.6%	-27.7%	1.5%	3.8%
O=C(Oc1ccc(F)cc1)c1nc(SCc2ccccc2F)ncc1Cl	2.1%	12.5%	39.7%	-5.6%	.	8.9%
CCCN1CNc2c(c(=O)[nH]c(=S)n2CCc2cccc(Cl)c2)C1	.	.	7.4%	.	.	-0.8%
Cc1ccc(Cn2c(C(C)Nc3nc(-c4ccc(F)cc4)cs3)nc3cc(C(F)(F)F)ccc32)cc1 (stereo unspecified)	-13.9%	2.5%	26.3%	10µM*	-0.4%	-0.6%
Cc1cc(C)nc(S/C=C/C(=O)c2ccccc2F)n1	3.55µM*	5.8%	2µM*	?	2.5%	10.8%[57.1 µM]
CCN(CC)CCNC(=O)c1ccc(Cn2c(SCc3ccccc3)nc3cccnc32)cc1	-8.9%	-6.8%	-6.3%	?	.	-3.1%
Cc1cc2n(n1)SC(Nc1cccc3ccccc13)N2 (stereo unspecified)	?	-4.0%	-18.9%	0.0%	-8.3%	6.0%
COc1ccc(Nc2oc(COc3ccccc3OC)nc2C#N)cc1	4.7%[1.53 µM]	0.5%	44.7µM*	?	-0.3%	-7.5%
Cc1cccc(N2CCN(C(=S)c3ccc4c(c3)OCO4)CC2)c1	?	1.3%	9.0%[2.29 µM]	11.2µM*	7.7%	0.1%[2.29 µM]
Cc1c(C)c2c(OCC(=O)N3CCC(C(=O)O)CC3)cc3c(c2oc1=O)CCC(C)(C)O3	4.9%	-8.6%	79.4µM*	77.6%	1.4%	602.2%
CC(C)(C)n1ncc2c(=O)n(Cc3cc(C(F)(F)F)ccc3Cl)cnc21	.	.	1.3%	.	.	-3.6%
Clc1nccnc1N/N=C/c1ccc(Br)cc1	1.6%	3.7%	-8.1%	-13.9%	11.1%	-8.6%
